Results: PubChem BioAssay AID1878 (Sanford-Burnham Center for Chemical Genomics, 2009)
The whole screen tested about 1,000 compounds, of which about 200 (20%) were called active. The list is a sample of the results. Measured potencies and affinities stand elsewhere. A number with no mark means an inactive call. No stated cut-off is given here; in the data, active means inhibition above about 55%; inactive means the rest.

Target: Dual specificity protein phosphatase 3 (Homo sapiens) (UniProt P51452)
Assay: VHR1 phosphatase inhibitors, biochemical (AID 1878)
Conditions: recombinant VHR phosphatase, fluorogenic substrate; at 13.3 µM; hits give high values

Dual specificity protein phosphatase 3 (Homo sapiens), sequence (P51452 whole entry, looked up): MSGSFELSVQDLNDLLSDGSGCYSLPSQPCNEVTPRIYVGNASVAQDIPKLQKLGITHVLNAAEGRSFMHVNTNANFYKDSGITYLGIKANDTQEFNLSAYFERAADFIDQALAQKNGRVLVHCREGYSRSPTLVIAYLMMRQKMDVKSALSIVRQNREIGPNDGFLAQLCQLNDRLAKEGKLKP

Compound | inhibition
Oc1ccc(NCc2ccc(OCc3ccccc3)cc2)cc1 | -5.6%
Cc1ccc(NC(=O)CN2C(=O)S/C(=C/c3ccc(-c4cccc(C(=O)O)c4)o3)C2=O)cc1 | 93.9% (active)
O=S(=O)(Nc1ccc(Cl)cc1)c1ccc(N2CCOCC2)c(NC(=S)NCCN2CCOCC2)c1 | 57.1% (active)
COc1ccccc1CCNC(=O)c1cc(-c2ccncc2)nc2ccc(Br)cc12 | 70.1% (active)
CCCNC(=O)CN1C(=O)COc2ccc(S(=O)(=O)N3CC(C)CC(C)C3)cc21 (stereo unspecified) | 5%
CC1(C)CC(NC(=O)C(c2ccccc2)c2ccccc2)CC(C)(C)N1 | 24%
O=C(c1ccccc1)C1CCN(C(=O)c2ccc(Cl)cc2)CC1 | -17.9%
CC(=O)c1cccc(CN2CCC(CO)(CCOc3ccccc3)CC2)c1 | -26.7%
COc1ccc(CN(C)Cc2c(O)ccc3ccccc23)cc1 | -9%
COc1cc2cc(C(=O)Nc3ccc4c(c3)OCCO4)[nH]c2cc1OC | -3.4%
O=C(Nc1cccc2ncccc12)c1ccccc1F | -0.8%
CCOc1cc2[nH]c(=S)n(Cc3ccc(C(=O)NCCCOC)cc3)c(=O)c2cc1OCC | 11.5%
CN1CCN(CCNC(=O)Cn2c(=O)c3cccn3c3ccc(F)cc32)CC1 | -1%
Cc1ccc(S(=O)(=O)/C(C#N)=C/c2c(N3CCOCC3)nc3c(C)cccn3c2=O)cc1 | 3%
Cc1cc2c(cc3c(=O)n(CC(=O)NCCCN4CC(C)CC(C)C4)ncn32)s1 (stereo unspecified) | -3.8%
O=C(CCCCCN1C(=O)[C@@H]2Cc3ccccc3CN2C1=O)Nc1ccccc1F | 11%
O=C1COc2ccc(S(=O)(=O)N3CCC(C(=O)NCc4ccc(F)cc4)CC3)cc2N1 | -1.8%
O=C(NCCc1cnc[nH]1)Nc1cccc(C(F)(F)F)c1 | -4.7%
CC(C)c1ccc(N2C(=NC(=O)C3CCCO3)SC3CS(=O)(=O)CC32)cc1 (stereo unspecified) | 11.9%
CCOC(=O)c1ccc(NC(=O)CSc2nnc(CNC(=O)c3ccco3)o2)cc1 | 28.4%
NS(=O)(=O)c1ccc(NC(=O)c2cccc(N3C(=O)c4ccccc4C3=O)c2)cc1 | 93.1% (active)

Compound | inhibition
COc1ccc(C(=O)OC2CC[C@@]3(C)C4CCC5[C@]6(O)CC(O)[C@@]7(O)C(CN8CC(C)CCC8[C@@]7(C)O)[C@]6(O)C[C@@]53O[C@]24O)cc1OC (stereo partly specified) | -10.1%
O=C(COc1ccc2c(-c3ccccc3)cc(=O)oc2c1)Nc1ccc(CCO)cc1 | 84.8% (active)
CN(C)c1ccc(N2C(=NC(=O)C3CCCO3)SC3CS(=O)(=O)CC32)cc1 (stereo unspecified) | 10.7%
C=CCn1c(=O)c2c(nc3n2CCCN3Cc2ccccc2)n(C)c1=O | -4%
NC(=O)C(c1ccc(F)cc1)c1ccc(C(=O)c2ccccc2)cc1 (stereo unspecified) | 18.3%
Cc1ccc(NC(=O)Cn2c(O)c(N=NC(N)=S)c3ccccc32)cc1 | 9.9%
Cc1ccc(CN2CCN(Cc3cccc(C)n3)CC2CCO)cc1 (stereo unspecified) | 3.8%
CN(CCO)c1nc(N)c2c(N)nc3c(c2c1C#N)CC(=O)N3C1CCCC1 | 2.2%
O=C(O)C(Cc1ccccc1)N1C(=O)/C(=C/C=C/c2ccco2)SC1=S (stereo unspecified) | 71.7% (active)
CC1(C)CC(NC(=O)c2cccc(Cl)c2)CC(C)(C)N1 | 2.3%
CCOc1ccc(CNC(=O)C(=O)c2cn(CC(=O)N3CCOCC3)c3ccccc23)cc1OC | -5.3%
COc1ccc(OC)c(N/C(N)=N/c2nc(C)cc(C)n2)c1 | -19.2%
COc1cc(C(=O)NCCC(=O)NCc2c(F)cc(F)cc2F)cc(OC)c1OC | 21.2%
Cc1ccccc1OCCCN1CCOCC1 | 2%
COc1ccc(-c2cc3nc4ccccc4n3c(N)c2C#N)cc1 | 95.4% (active)
O=C(NCc1ccc(F)cc1)C(=O)c1cn(CC(=O)N2CCCC2)c2ccccc12 | -3%
Cc1ccc(-c2nc3ccccc3s2)cc1NC(=O)c1cc(-n2cnnc2)ccc1Cl | 63.4% (active)
Cc1ccc(NC(=O)NN2CCN(C)CC2)cc1C | -0.5%
O=C(O)c1ccc(-n2cccc2/C=C2/SC(=O)N(CC(=O)N3CCCC3)C2=O)cc1 | 96.8% (active)
Cc1ccccc1-c1nc(CS(=O)(=O)CC(=O)NCCCN2CC(C)CC(C)C2)c(C)o1 (stereo unspecified) | 28.9%
CC(C(=O)NCCCc1ccccc1)n1cccc1C(=O)c1ccccc1 (stereo unspecified) | 17.1%

Compound | inhibition
COC(=O)CCCC(=O)N1CCC(n2nccc2NC(=O)CCOc2ccccc2)CC1 | 7.4%
CC(c1ccccc1)N1CCn2c(nc3cc(NC(=O)NC4CCCCC4)ccc32)C1 (stereo unspecified) | -21.4%
O=C(c1cc(F)c(F)c(F)c1F)N1CCN(Cc2ccc3c(c2)OCO3)CC1 | -6.3%
Cc1ccc(CNS(=O)(=O)c2c(C)[nH]c(=O)[nH]c2=O)cc1 | -4.8%
CCCCNC(=O)c1cn(C)c2ccc(S(=O)(=O)N3CCCC3)cc2c1=O | -4%
O=C(NCc1ccccc1Cl)C1CCC(CNc2nc(=S)[nH]c3ccccc23)CC1 (stereo unspecified) | -7%
CC(C)Cn1c(=O)c2ccccc2n2c(CCC(=O)NC3CCN(Cc4ccccc4)CC3)nnc12 | 17.9%
O=C(COc1ccc(S(=O)(=O)N2CCOCC2)cc1)N1CCN(c2ccccc2)CC1 | 7.2%
O=[N+]([O-])c1ccc(N2N=C(c3ccccc3)CC2c2ccccc2O)cc1 (stereo unspecified) | 6%
CN(C)CCN(Cc1ccccc1)C(=O)C1CCN(c2ncnc3c2nc2n3CCCCC2)CC1 | -3.7%
O=C(O)CCSC1CC(=O)N(c2ccccc2)C1=O (stereo unspecified) | 16.8%
Cc1cc(C)cc(N2CC(O)=C(c3nc4ccccc4c(=O)[nH]3)C2=N)c1 | 60.5% (active)
O=C(CNCCc1ccccc1)Nc1ccc(C(=O)N2CCCCC2)cc1 | 3.1%
O=S1(=O)N(Cc2ccccc2F)CCCN1Cc1c(F)cccc1Cl | 44.5%
COc1cccc(C2c3[nH]c4ccccc4c3C[C@H]3C(=O)N(CCCOC(C)C)CC(=O)N23)c1 (stereo partly specified) | 10.9%
CN1CC(=O)N2Cc3[nH]c4ccccc4c3C[C@H]2C1=O | 11.2%
CC(C)/C=C/CN1CCCC(N2CCN(c3cccc(Cl)c3)CC2)C1 (stereo unspecified) | -15%
Cc1cc(C)c(S(=O)(=O)Nc2ccc(N(C)C)cc2)c(C)c1-n1cnnn1 | -1.2%
COc1cc(CCNC(=O)c2ccccc2NC(=O)C2=C(C)OCCS2)cc(OC)c1OC | -10.3%
